Inconclusive results are not listed. The source made the active and inactive calls. How the source made its calls, unless noted: active means hit-call score of the fitted dose curve at least 0.9, where 1 is the maximum; inactive means score below 0.9.
Tests used:
[1] = read-out: Transforming Growth Factor (TGFB1), TGFB1 (gene 7040); assay: LTEA_HepaRG_TGFB1: Life Technologies and Expression Analysis (LTEA) Assay for Transforming Growth Factor (TGFB1) Transporter using HepaRG (AID 2283533); conditions: mRNA level, 48 h; actives raise or lower the signal
Method in brief: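 qRT-PCR readout of TGFB1 transcript in HepaRG lysates, normalized to three housekeeping genes; gain or loss of signal fitted relative to 0.5% DMSO vehicle. Exposure: 48 h, 8-point curve from 100 uM, duplicate wells.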

[2] = read-out: TIMP1, TIMP1 (gene 7076); assay: LTEA_HepaRG_TIMP1: Life Technologies and Expression Analysis (LTEA) Assay for TIMP1 using HepaRG (AID 2283534); conditions: mRNA level, 48 h; actives raise or lower the signal
Method in brief: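 HepaRG, 48 h exposure, 8-pt half-log series from 100 uM in 0.5% DMSO, duplicates; TIMP1 transcript by Fluidigm qRT-PCR, housekeeping-normalized; bidirectional curve fit vs DMSO baseline.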

[3] = read-out: Tumor necrosis factor receptor 1 (TNFRSF1A), TNFRSF1A (gene 7132); assay: LTEA_HepaRG_TNFRSF1A: Life Technologies and Expression Analysis (LTEA) Assay for Tumor necrosis factor receptor 1 (TNFRSF1A) using HepaRG (AID 2283535); conditions: mRNA level, 48 h; actives raise or lower the signal
Method in brief: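 HepaRG, 48 h plating then 48 h chemical exposure, serum-free induction media; 8-pt CRC from 100 uM, half-log, 0.5% DMSO vehicle, duplicates. Readout: TaqMan qRT-PCR (Fluidigm), housekeeping-gene normalized; bidirectional fit vs DMSO.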

[4] = read-out: UDP glucuronosyltransferase (UGT1A1), UGT1A1 (gene 54658); assay: LTEA_HepaRG_UGT1A1: Life Technologies and Expression Analysis (LTEA) Assay for UDP glucuronosyltransferase (UGT1A1) using HepaRG (AID 2283538); conditions: mRNA level, 48 h; actives raise or lower the signal
Method in brief: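 Cells are plated, cultured 48 h, switched to serum-free induction medium, then dosed 48 h at eight concentrations (max 100 uM, 0.5% DMSO). RNA is isolated and UGT1A1 expression measured by qRT-PCR; changes versus DMSO are fitted in both directions.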

[5] = read-out: UDP glucuronosyltransferase (UGT1A6), UGT1A6 (gene 54578); assay: LTEA_HepaRG_UGT1A6: Life Technologies and Expression Analysis (LTEA) Assay for UDP glucuronosyltransferase (UGT1A6) using HepaRG (AID 2283539); conditions: mRNA level, 48 h; actives raise or lower the signal
Method in brief: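 qRT-PCR readout of UGT1A6 mRNA (normalized to ACTB/GAPDH/POLR2A) in differentiated HepaRG cells after 48 h chemical exposure; 8 concentrations, top 100 uM, half-log steps, 0.5% DMSO. Bidirectional curve fit relative to DMSO baseline.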

[6] = read-out: X-box binding protein 1 (XBP1), XBP1 (gene 7494); assay: LTEA_HepaRG_XBP1: Life Technologies and Expression Analysis (LTEA) Assay for X-box binding protein 1 (XBP1) using HepaRG (AID 2283540); conditions: mRNA level, 48 h; actives raise or lower the signal
Method in brief: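 HepaRG, 48 h exposure, 8-pt half-log CRC top 100 uM, 0.5% DMSO vehicle, duplicates. Readout: TaqMan qRT-PCR of XBP1 mRNA, housekeeping-normalised (ACTB/GAPDH/POLR2A); bidirectional fit vs DMSO baseline.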

[7] = read-out: Cellular tumor antigen p53 (Homo sapiens) (UniProt P04637); assay: LTEA_HepaRG_TP53: Life Technologies and Expression Analysis (LTEA) Assay for Tumor Protein P53 (TP53) using HepaRG (AID 2283537); conditions: mRNA level, 48 h; actives raise or lower the signal
Method in brief: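 Differentiated HepaRG cells in serum-free induction medium exposed 48 h in duplicate to 8 half-log concentrations, top 100 uM, 0.5% DMSO. TP53 mRNA by TaqMan qRT-PCR (Fluidigm), normalized to ACTB, GAPDH, POLR2A; fitted bidirectionally versus DMSO.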

[8] = ATG_XTT_Cytotoxicity: Cytotoxicity Assessment in the Attagene TRANS-FACTORIAL HepG2 Assay (AID 2283584; active means hit-call score of the fitted dose curve at least 0.9, where 1 is the maximum;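 on AC50: cells exposed to compound for 24 h before reading; active means loss of viability signal versus DMSO baseline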)
Method in brief: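 XTT readout of cell number in transfected HepG2 cells, 24 h post-dosing; DMSO serves as negative control and baseline, with activity taken as loss of viability signal.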

[9] = LTEA_HepaRG_LDH_cytotoxicity: Cytotoxicity Assessment in the Life Technologies and Expression Analysis (LTEA) Assay (AID 2283563; active means hit-call score of the fitted dose curve at least 0.9, where 1 is the maximum;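 on AC50: LDH activity released into spent culture medium as a marker of cell death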)
Method in brief: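 HepaRG (human liver line), 48 h exposure, 8-pt half-log series from 100 uM, 0.5% DMSO vehicle, duplicates. Read-out: LDH in spent medium. Positive-direction fit vs DMSO baseline.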

Measured: AC50

Cellular tumor antigen p53 (Homo sapiens), sequence (P04637 whole entry, looked up): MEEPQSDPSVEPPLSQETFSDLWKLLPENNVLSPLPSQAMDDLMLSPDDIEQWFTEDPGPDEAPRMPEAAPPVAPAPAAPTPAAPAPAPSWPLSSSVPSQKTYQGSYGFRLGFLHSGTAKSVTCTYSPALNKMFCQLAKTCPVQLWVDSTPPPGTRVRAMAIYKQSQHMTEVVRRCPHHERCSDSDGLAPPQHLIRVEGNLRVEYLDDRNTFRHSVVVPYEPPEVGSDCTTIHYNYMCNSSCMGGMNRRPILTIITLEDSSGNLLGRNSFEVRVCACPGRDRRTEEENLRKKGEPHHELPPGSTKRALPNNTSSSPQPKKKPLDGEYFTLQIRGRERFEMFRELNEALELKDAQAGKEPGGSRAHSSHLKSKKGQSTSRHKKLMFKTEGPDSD

Cc1[nH]c(=O)n(C(C)(C)C)c(=O)c1Cl
active: [4] 31 µM
inactive: [1] | [2] | [3] | [5] | [6]

CNC(=O)/C=C(\C)OP(=O)(OC)OC
not listed: [7] | [8] | [9]
inactive: all other assays above

N#CN
not listed: [7] | [8] | [9]
inactive: all other assays above

COP(=S)(OC)Oc1ccc([N+](=O)[O-])cc1
not listed: [9]
inactive: all other assays above

CC1(C)C(C=C(Cl)Cl)C1C(=O)OC(C#N)c1ccc(F)c(Oc2ccccc2)c1 (stereo not drawn)
active: [4] 10.2 µM
not listed: [9]
inactive: all other assays above

CC(C)N(C(=O)COc1nnc(C(F)(F)F)s1)c1ccc(F)cc1
active: [6] 28.5 µM
inactive: [1] | [2] | [3] | [7] | [4]

COC(=O)c1ccccc1S(=O)(=O)NC(=O)Nc1nc(C)nc(OC)n1
inactive: [8]

O=C(Nc1ccccc1)Nc1cnns1
active: [4] 87.2 µM | [5] 77.9 µM | [6] 50 µM | [9] 77.2 µM
inactive: [1] | [2] | [3] | [7]

O=C(O)COc1ccc(Cl)cc1Cl
not listed: [9]
inactive: all other assays above

CCC(C)(NC(=O)c1cc(Cl)c(C)c(Cl)c1)C(=O)CCl (stereo not drawn)
active: [1] 75.6 µM | [3] 90.6 µM | [4] 12.4 µM | [5] 80.3 µM
inactive: [2] | [7] | [6]

Clc1ccccc1-c1nnc(-c2ccccc2Cl)nn1
active: [4] 10.7 µM
not listed: [7] | [8]
inactive: all other assays above

CCOCN(C(=O)CCl)c1c(C)cccc1CC
not listed: [9]
inactive: all other assays above

O=S1OCC2C(CO1)C1(Cl)C(Cl)=C(Cl)C2(Cl)C1(Cl)Cl (stereo not drawn)
active: [1] 72.1 µM | [7] 70.2 µM
not listed: [9]
inactive: all other assays above

C[C@H]1[C@H](c2ccc(Cl)cc2)SC(=O)N1C(=O)NC1CCCCC1
active: [1] 50 µM | [7] 82.3 µM | [4] 88.6 µM | [5] 78.8 µM
inactive: [2] | [3] | [6] | [9]

CCCN(CCOc1c(Cl)cc(Cl)cc1Cl)C(=O)n1ccnc1
inactive: [2] | [3] | [8]
active: [1] 27.6 µM | [7] 17.6 µM | [4] 73.7 µM | [5] 72.5 µM | [6] 78.8 µM

O=C(O)CCCOc1ccc(Cl)cc1Cl
active: [4] 34.5 µM
not listed: [9]
inactive: all other assays above

C#CCN1C(=O)COc2cc(F)c(N3C(=O)C4=C(CCCC4)C3=O)cc21
active: [4] 1.95 µM
inactive: [1] | [2] | [3] | [5] | [6]

CCCN(CCC)c1c([N+](=O)[O-])cc(C(F)(F)F)cc1[N+](=O)[O-]
active: [4] 29.2 µM
inactive: [1] | [2] | [3] | [5] | [6]

CNC(=O)CSP(=S)(OC)OC
not listed: [7] | [8] | [9]
inactive: all other assays above

CCOC1Oc2ccc(OS(C)(=O)=O)cc2C1(C)C (stereo not drawn)
inactive: [1] | [2] | [3] | [6]
active: [4] 11.8 µM | [5] 85.4 µM | [9] 83.8 µM

O=C(NC(=O)c1c(F)cccc1F)Nc1ccc(OC(F)(F)C(F)OC(F)(F)F)c(Cl)c1 (stereo not drawn)
not listed: [7] | [8] | [9]
inactive: all other assays above

CC(C)(C)C(O)/C(=C\c1ccc(Cl)cc1Cl)n1cncn1 (stereo not drawn)
active: [2] 69.2 µM | [4] 69.2 µM | [5] 36.4 µM | [8] 56.3 µM
inactive: [1] | [3] | [7] | [6]

CCS(=O)(=O)c1cccnc1S(=O)(=O)NC(=O)Nc1nc(OC)cc(OC)n1
inactive: [8]

CC[C@H](C)[C@H]1O[C@]2(C=C[C@@H]1C)C[C@@H]1C[C@@H](C/C=C(\C)[C@@H](O[C@H]3C[C@H](OC)[C@@H](O[C@H]4C[C@H](OC)[C@@H](O)[C@H](C)O4)[C@H](C)O3)[C@@H](C)/C=C/C=C3\CO[C@@H]4[C@H](O)C(C)=C[C@@H](C(=O)O1)[C@]34O)O2 (tested in a mixture with another compound)
inactive: [6]
active: [1] 55.3 µM | [2] 11.7 µM | [3] 51.4 µM | [7] 6.99 µM | [5] 18.6 µM | [9] 22.1 µM
